The source of these data is PubChem BioAssay (Tox21).

“And” between values parts separate entries of the source, which are not always exact repeats. Equal values may be shown once. Inconclusive results are not listed. Some structures have more than one record in an assay (separate samples or runs), and their calls can disagree. The source made the active and inactive calls. Calls come from the whole dose curve; as a rule, active = well fitted cell-killing curve with a large enough effect in the repeat runs; inconclusive = weak or mixed curves, or effect the other way; inactive = no such curve, though single readings can be large or run the other way.
% is set by controls: 0 for no effect and ±100 for the full control effect; potency is the fitted concentration of half-maximal effect.

A short description of the assay: qHTS assay to identify small molecule antagonists of the vitamin D receptor (VDR) signaling pathway - cell viability counter screen (AID 743225). Note: nearly all actives have a fitted effect of over 50% in size. Particulars: VDR-bla HEK293T viability, CellTiter-Glo luminescence, 16 h; series mostly up to 61 µM; viability change, negative = cytotoxic: at the top concentration. The text has this:
U.S. Tox21 Program National Center for Advancing Translational Sciences [NCATS] NIH Chemical Genomics Center [NCGC] U.S. Environmental Protection Agency [EPA] National Institutes of Environmental Health Sciences [NIEHS] National Toxicology Program [NTP] U.S. Food and Drug Administration [FDA] Tox21 Assay Overview: The vitamin D receptor (VDR), a member of nuclear hormone receptor superfamily, plays a critical role in calcium homeostasis and bone metabolism. It is also involved in cell differentiation and growth, and thrombogenicity. To identify the compounds that inhibit VDR signaling, the VDR-UAS-bla HEK 293T cell line (Invitrogen, Carlsbad, CA, USA) containing a beta-lactamase reporter gene under the control of an upstream activator sequence (UAS) was used to screen the Tox21 10K compound library. The cytotoxicity of the Tox21 compound library against the VDR-bla cell line was tested in parallel by measuring the cell viability using CellTiter-Glo assay (Promega, Madison, WI) in the same wells.
Tox21 Assay Protocol Summary: VDR-bla cells were dispensed at 2,000 cells/5 uL of assay medium per well into black wall/clear-bottom 1536-well plates using a Multidrop Combi (Thermo Fisher Scientific, Waltham, MA) dispenser. After the assay plates were incubated at a 37C and 5% CO2 for 4 h, 23 nL of compounds dissolved in DMSO, positive controls or DMSO only was transferred to the assay plate by a Pintool station (Kalypsys, San Diego, CA), followed by addition of 1 uL of 1-alpha, 25-Dihydroxy Vitamin D3 (3 nM, final concentration in the wells) using a Bioraptr Flying Reagent Dispenser (FRD) workstation (Beckman Coulter, Indianapolis, IN). The plates were incubated at 37C and 5% CO2 for 16 h, and then 1 uL of LiveBLAzerTM B/G FRET substrate was added using a Bioraptr FRD. The plates were incubated at room temperature for 2 h and fluorescence intensity was measured by an Envision plate reader (PerkinElmer, Shelton, CT). For cell viability readout that measures cytotoxicity, 3 ul/well of CellTiter-Glo reagent was added into the assay plates using a Bioraptr FRD. After 30 min incubation at room temperature, the luminescence intensity in the plates was measured using a ViewLux plate reader (PerkinElmer).
`CC(C)(O)C(Cl)(Cl)Cl`: the “viability change, negative = cytotoxic” value is 1.12% (inactive).
For `O=C1C2CC=CCC2C(=O)N1SC(Cl)(Cl)Cl` (stereo not given), the Potency result is “inactive and 21.5 µM (active)”.
For `C=C(C)[C@H]1CN[C@H](C(=O)O)[C@H]1CC(=O)O`, the “viability change, negative = cytotoxic” value is 11.6% (inactive).
Consider `CCOP(=S)(OCC)Oc1ccc(Cl)cc1Cl`, for which the “viability change, negative = cytotoxic” value was 22.6% (inactive).
As to `CC(C)[C@]12CC(=O)[C@H](C)[C@H]1C2`, the “viability change, negative = cytotoxic” value was 4.59% (inactive).
The same measure, in the same setting: for `CC(C)N(Cc1ccccc1)C(=O)C(C)(C)C` the value was 6.38% (inactive); for `COc1ccc(CN2CCNCC2)c(OC)c1OC`, -11.1% (inactive); for `CNC(=O)Oc1ccccc1C(C)C`, 16.1% (inactive).
Still for that read-out and setting: for `O=C(O)C(F)(F)C(F)(F)C(F)(F)C(F)(F)C(F)(F)C(F)(F)F` the value was -1.67% (inactive); for `COC(=O)c1ccc(CBr)cc1`, 5.27% [at 78.8 µM] (inactive); for `Cc1ccc(S(=O)(=O)N[C@@H](CCCCN)C(=O)CCl)cc1`, 0.422% (inactive).
Regarding `ClCCCCl`, the “viability change, negative = cytotoxic” value is 3.07% [at 78.8 µM] (inactive).
On the same count and under the same terms, for `CC(C)NCC(O)c1ccc([N+](=O)[O-])cc1` (stereo not given) the value was -10.5% (inactive); for `CCCCCCC(=O)CCCCCC/C=C/C[C@@H](O)[C@H](O)[C@@](N)(CO)C(=O)O`, -1.71% [at 28.5 µM] (inactive); for `NCCOS(=O)(=O)O`, 11.8% (inactive).
Consider `C=CCC1(C(C)CC)C(=O)NC(=O)NC1=O` (stereo not given), for which the “viability change, negative = cytotoxic” value is 6.99% (inactive).
The same measure, in the same setting: for `CCC(=O)OC1(c2ccccc2)CCN(C)CC1` the value was -7.72% [at 78.8 µM] (inactive).
Take `BrCCc1ccccc1`: the “viability change, negative = cytotoxic” value was 0% [at 78.8 µM] (inactive).
For `C=C(Cl)CCl`, the “viability change, negative = cytotoxic” value was 9.29% (inactive).
Still for that read-out and setting: for `C=CCN1CC[C@]23CCCC[C@H]2[C@H]1Cc1ccc(O)cc13` the value was -2.63% (inactive).
The same measure, in the same setting: for `CC(C)(N)Cc1ccccc1Cl` the value was 4.16% (inactive).
For `CCNc1nc(NCC)nc(SC)n1`, the “viability change, negative = cytotoxic” value was 8.95% (inactive).
Still for that read-out and setting: for `N#CC(Br)(Br)C(N)=O` the value was -9.15% (inactive); for `O=P(O)(O)c1ccccc1`, 26.9% (inactive).
The same measure, in the same setting: for `O=c1[nH]c2ccccc2n1C1CCNCC1` the value was -20.7% (inactive); for `CCOC(=O)Nc1cccc(OC(=O)Nc2ccccc2)c1`, -8.05% (inactive); for `N#CN=C1SCCN1Cc1ccc(Cl)nc1`, 11.8% (inactive).
Still for that read-out and setting: for `CN(CCO)CCO` the value was 2.95% [at 78.8 µM] (inactive); for `O=C(Cl)/C=C/C(=O)Cl`, 6.04% [at 78.8 µM] (inactive).
Consider `CCN(CCO)CCO`, for which the “viability change, negative = cytotoxic” value is 5.21% (inactive).
Same read-out and setting: for `C[C@H](CN1CCOCC1)C(C(=O)N1CCCC1)(c1ccccc1)c1ccccc1` the value was -0.697% [at 78.8 µM] (inactive); for `CC[C@H](O)C(C[C@H](C)N(C)C)(c1ccccc1)c1ccccc1`, -15.6% [at 78.8 µM] (inactive); for `c1cncc([C@@H]2CCCCN2)c1`, 1.31% (inactive).
Same read-out and setting: for `CCN(CC)CCOC(=O)C(O)(c1ccccc1)c1ccccc1` the value was -10.4% (inactive).
As for `O=c1[nH]c2ccccc2o1`, the “viability change, negative = cytotoxic” value was -18.6% (inactive).
Still for that read-out and setting: for `CCCOc1nn(C(=O)NS(=O)(=O)c2ccccc2C(=O)OC)c(=O)n1C` the value was -3.71% (inactive); for `CCCC(C)C1(CC)C(=O)N=C(S)NC1=O` (stereo not given), -18% (inactive).
On the same count and under the same terms, for `NNCc1ccccc1` the value was 13.4% [at 78.8 µM] (inactive); for `CC(C)(C)C(=O)Cl`, 2.07% [at 78.8 µM] (inactive).
Take `CCOC(=O)C(Cl)Cc1cc(-n2nc(C)n(C(F)F)c2=O)c(F)cc1Cl` (stereo not given): the “viability change, negative = cytotoxic” value is -8.12% (inactive).
